# Assay results from paper PMC5700166.
# Molecular target: T1, GST-Ap-NF-kB RHD (Exaiptasia pallida (Aiptasia), UniProt A0A913YAJ5 2-422)
# T1 sequence: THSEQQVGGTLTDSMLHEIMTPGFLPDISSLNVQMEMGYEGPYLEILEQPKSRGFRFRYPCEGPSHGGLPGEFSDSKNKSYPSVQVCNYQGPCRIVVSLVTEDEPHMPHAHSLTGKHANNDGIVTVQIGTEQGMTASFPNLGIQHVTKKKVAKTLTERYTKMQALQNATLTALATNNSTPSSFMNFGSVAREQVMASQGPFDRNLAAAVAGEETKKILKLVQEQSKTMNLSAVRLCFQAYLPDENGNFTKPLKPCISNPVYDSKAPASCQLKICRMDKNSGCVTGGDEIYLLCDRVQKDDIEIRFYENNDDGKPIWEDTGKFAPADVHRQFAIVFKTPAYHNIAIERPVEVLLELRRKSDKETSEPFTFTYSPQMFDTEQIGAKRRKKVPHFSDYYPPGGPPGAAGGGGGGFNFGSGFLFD
# Experiment: protein-binding microarray (PBM); PBM: ~300 nM protein, 6 mM HEPES pH 7.8, 80 mM KCl, 0.5 mM EDTA, 0.5 mM EGTA, 6% glycerol, 35 ng/ul poly-dIdC, 1% milk, 1 h, room temperature; Ap Aiptasia and Nv Nematostella (sea anemones) / Co Capsaspora / Aq Amphimedon (sponge) / Dm Drosophila / Hu human; RHD is the Rel homology domain; high values mean tight binding
# Conditions: dsDNA, one strand shown
row,Sequence,binding signal [z-score]
1,CCGATTAACATCAAATATTTCCCTGATGTTAATCGGGTCTTGATTCGCTTGACGCTGCTG,3.87
2,CCGATTAACATCAGAGTTTTCCCTGATGTTAATCGGGTCTTGATTCGCTTGACGCTGCTG,3.96
3,CCGATTAACATCAGACGTGGGAATGATGTTAATCGGGTCTTGATTCGCTTGACGCTGCTG,1.19
4,CCGATTAACATCAGGGGGGGGACTGATGTTAATCGGGTCTTGATTCGCTTGACGCTGCTG,7.06
5,CCGATTAACATCAGCATTTTCCCTGATGTTAATCGGGTCTTGATTCGCTTGACGCTGCTG,3.21
6,CCGATTAACATCAGCATGGGAAATGATGTTAATCGGGTCTTGATTCGCTTGACGCTGCTG,1.97
7,CCGATTAACATCACCCATTCCCCTGATGTTAATCGGGTCTTGATTCGCTTGACGCTGCTG,6.25
8,CCGATTAACATCAGGGGGGGGTATGATGTTAATCGGGTCTTGATTCGCTTGACGCTGCTG,5.02
9,CCGATTAACATCAAGGGGGGGTATGATGTTAATCGGGTCTTGATTCGCTTGACGCTGCTG,4.96
10,CCGATTAACATCACGTTTTTCCCTGATGTTAATCGGGTCTTGATTCGCTTGACGCTGCTG,3.81
11,CCGATTAACATCAGGGAAGACGTTGATGTTAATCGGGTCTTGATTCGCTTGACGCTGCTG,1.82
12,CCGATTAACATCAACCAATTCCCTGATGTTAATCGGGTCTTGATTCGCTTGACGCTGCTG,2.49
13,CCGATTAACATCAGGATTTTCCCTGATGTTAATCGGGTCTTGATTCGCTTGACGCTGCTG,5.75
14,CCGATTAACATCAACCTCCCCCCTGATGTTAATCGGGTCTTGATTCGCTTGACGCTGCTG,5.79
15,CCGATTAACATCAGGGAAGTACATGATGTTAATCGGGTCTTGATTCGCTTGACGCTGCTG,1.18
16,CCGATTAACATCAGGGGAGATTATGATGTTAATCGGGTCTTGATTCGCTTGACGCTGCTG,6.83
17,CCGATTAACATCAGGGGAACATATGATGTTAATCGGGTCTTGATTCGCTTGACGCTGCTG,5.1
18,CCGATTAACATCACTTTTTTCCCTGATGTTAATCGGGTCTTGATTCGCTTGACGCTGCTG,2.9
19,CCGATTAACATCAGGGGTGGGGATGATGTTAATCGGGTCTTGATTCGCTTGACGCTGCTG,4.17
20,CCGATTAACATCAAATTCTCCCCTGATGTTAATCGGGTCTTGATTCGCTTGACGCTGCTG,5.65

row,Sequence,binding signal [z-score]
1,CCGATTAACATCAAAAGTTTCCCTGATGTTAATCGGGTCTTGATTCGCTTGACGCTGCTG,5.05
2,CCGATTAACATCAAGCCCCCCCATGATGTTAATCGGGTCTTGATTCGCTTGACGCTGCTG,4.83
3,CCGATTAACATCAATTTATCCCCTGATGTTAATCGGGTCTTGATTCGCTTGACGCTGCTG,5.26
4,CCGATTAACATCAACGTTTCCCCTGATGTTAATCGGGTCTTGATTCGCTTGACGCTGCTG,5.38
5,CCGATTAACATCACGTATTCCCCTGATGTTAATCGGGTCTTGATTCGCTTGACGCTGCTG,7.14
6,CCGATTAACATCAACGTGGGGCGTGATGTTAATCGGGTCTTGATTCGCTTGACGCTGCTG,1.07
7,CCGATTAACATCACTATTTTCCCTGATGTTAATCGGGTCTTGATTCGCTTGACGCTGCTG,3.72
8,CCGATTAACATCACAAATTTCCCTGATGTTAATCGGGTCTTGATTCGCTTGACGCTGCTG,4.62
9,CCGATTAACATCAAGGGAAAAATTGATGTTAATCGGGTCTTGATTCGCTTGACGCTGCTG,3.76
10,CCGATTAACATCAGGGGTAACACTGATGTTAATCGGGTCTTGATTCGCTTGACGCTGCTG,1.82
11,CCGATTAACATCAAAAATTCCCATGATGTTAATCGGGTCTTGATTCGCTTGACGCTGCTG,5.04
12,CCGATTAACATCAACCCCCCCCATGATGTTAATCGGGTCTTGATTCGCTTGACGCTGCTG,5.53
13,CCGATTAACATCAACCCCCCCCTTGATGTTAATCGGGTCTTGATTCGCTTGACGCTGCTG,4.76
14,CCGATTAACATCAACCAATCCCCTGATGTTAATCGGGTCTTGATTCGCTTGACGCTGCTG,5.19
15,CCGATTAACATCAAGGGAAAAAATGATGTTAATCGGGTCTTGATTCGCTTGACGCTGCTG,3.77
16,CCGATTAACATCAATTTCCCGTATGATGTTAATCGGGTCTTGATTCGCTTGACGCTGCTG,2.46
17,CCGATTAACATCAAAGGGAATTCTGATGTTAATCGGGTCTTGATTCGCTTGACGCTGCTG,4.72
18,CCGATTAACATCACATACCCCCCTGATGTTAATCGGGTCTTGATTCGCTTGACGCTGCTG,4.69
19,CCGATTAACATCACTCTTTCCCCTGATGTTAATCGGGTCTTGATTCGCTTGACGCTGCTG,4.86

# Molecular target: T2, GST-Nv-NF-kB (Cys allele) (Nematostella vectensis, UniProt E5G601 2-411)
# T2 sequence: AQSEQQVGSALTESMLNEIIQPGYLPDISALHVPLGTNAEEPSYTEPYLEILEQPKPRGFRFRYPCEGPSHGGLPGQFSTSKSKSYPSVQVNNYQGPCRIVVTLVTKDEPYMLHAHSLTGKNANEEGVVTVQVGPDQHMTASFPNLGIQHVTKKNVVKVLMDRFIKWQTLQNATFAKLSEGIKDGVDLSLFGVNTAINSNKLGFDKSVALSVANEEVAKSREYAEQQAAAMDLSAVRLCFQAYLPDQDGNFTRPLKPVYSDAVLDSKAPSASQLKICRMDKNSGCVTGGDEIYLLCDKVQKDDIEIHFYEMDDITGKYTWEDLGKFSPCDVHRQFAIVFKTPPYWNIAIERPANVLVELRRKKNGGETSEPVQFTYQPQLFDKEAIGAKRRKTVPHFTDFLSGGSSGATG
# Experiment: as above
# Conditions: dsDNA, one strand shown
row,Sequence,binding signal [z-score]
1,CCGATTAACATCAAATATTTCCCTGATGTTAATCGGGTCTTGATTCGCTTGACGCTGCTG,6.57
2,CCGATTAACATCAGAGTTTTCCCTGATGTTAATCGGGTCTTGATTCGCTTGACGCTGCTG,5.58
3,CCGATTAACATCAGACGTGGGAATGATGTTAATCGGGTCTTGATTCGCTTGACGCTGCTG,1.45
4,CCGATTAACATCAGGGGGGGGACTGATGTTAATCGGGTCTTGATTCGCTTGACGCTGCTG,5.11
5,CCGATTAACATCAGCATTTTCCCTGATGTTAATCGGGTCTTGATTCGCTTGACGCTGCTG,4.61
6,CCGATTAACATCAGCATGGGAAATGATGTTAATCGGGTCTTGATTCGCTTGACGCTGCTG,2.72
7,CCGATTAACATCACCCATTCCCCTGATGTTAATCGGGTCTTGATTCGCTTGACGCTGCTG,5.53
8,CCGATTAACATCAGGGGGGGGTATGATGTTAATCGGGTCTTGATTCGCTTGACGCTGCTG,2.75
9,CCGATTAACATCAAGGGGGGGTATGATGTTAATCGGGTCTTGATTCGCTTGACGCTGCTG,3.8
10,CCGATTAACATCACGTTTTTCCCTGATGTTAATCGGGTCTTGATTCGCTTGACGCTGCTG,4.59
11,CCGATTAACATCAGGGAAGACGTTGATGTTAATCGGGTCTTGATTCGCTTGACGCTGCTG,1.64
12,CCGATTAACATCAACCAATTCCCTGATGTTAATCGGGTCTTGATTCGCTTGACGCTGCTG,3.94
13,CCGATTAACATCAGGATTTTCCCTGATGTTAATCGGGTCTTGATTCGCTTGACGCTGCTG,8.01
14,CCGATTAACATCAACCTCCCCCCTGATGTTAATCGGGTCTTGATTCGCTTGACGCTGCTG,3.9
15,CCGATTAACATCAGGGAAGTACATGATGTTAATCGGGTCTTGATTCGCTTGACGCTGCTG,1.34
16,CCGATTAACATCAGGGGAGATTATGATGTTAATCGGGTCTTGATTCGCTTGACGCTGCTG,5.48
17,CCGATTAACATCAGGGGAACATATGATGTTAATCGGGTCTTGATTCGCTTGACGCTGCTG,5.89
18,CCGATTAACATCACTTTTTTCCCTGATGTTAATCGGGTCTTGATTCGCTTGACGCTGCTG,4.9
19,CCGATTAACATCAGGGGTGGGGATGATGTTAATCGGGTCTTGATTCGCTTGACGCTGCTG,3.38
20,CCGATTAACATCAAATTCTCCCCTGATGTTAATCGGGTCTTGATTCGCTTGACGCTGCTG,6.62

row,Sequence,binding signal [z-score]
1,CCGATTAACATCAAAAGTTTCCCTGATGTTAATCGGGTCTTGATTCGCTTGACGCTGCTG,7.19
2,CCGATTAACATCAAGCCCCCCCATGATGTTAATCGGGTCTTGATTCGCTTGACGCTGCTG,3.07
3,CCGATTAACATCAATTTATCCCCTGATGTTAATCGGGTCTTGATTCGCTTGACGCTGCTG,5.83
4,CCGATTAACATCAACGTTTCCCCTGATGTTAATCGGGTCTTGATTCGCTTGACGCTGCTG,6.77
5,CCGATTAACATCACGTATTCCCCTGATGTTAATCGGGTCTTGATTCGCTTGACGCTGCTG,7.75
6,CCGATTAACATCAACGTGGGGCGTGATGTTAATCGGGTCTTGATTCGCTTGACGCTGCTG,1.14
7,CCGATTAACATCACTATTTTCCCTGATGTTAATCGGGTCTTGATTCGCTTGACGCTGCTG,4.96
8,CCGATTAACATCACAAATTTCCCTGATGTTAATCGGGTCTTGATTCGCTTGACGCTGCTG,6.4
9,CCGATTAACATCAAGGGAAAAATTGATGTTAATCGGGTCTTGATTCGCTTGACGCTGCTG,6.35
10,CCGATTAACATCAGGGGTAACACTGATGTTAATCGGGTCTTGATTCGCTTGACGCTGCTG,1.03
11,CCGATTAACATCAAAAATTCCCATGATGTTAATCGGGTCTTGATTCGCTTGACGCTGCTG,7.75
12,CCGATTAACATCAACCCCCCCCATGATGTTAATCGGGTCTTGATTCGCTTGACGCTGCTG,4.32
13,CCGATTAACATCAACCCCCCCCTTGATGTTAATCGGGTCTTGATTCGCTTGACGCTGCTG,4
14,CCGATTAACATCAACCAATCCCCTGATGTTAATCGGGTCTTGATTCGCTTGACGCTGCTG,5.28
15,CCGATTAACATCAAGGGAAAAAATGATGTTAATCGGGTCTTGATTCGCTTGACGCTGCTG,5.84
16,CCGATTAACATCAATTTCCCGTATGATGTTAATCGGGTCTTGATTCGCTTGACGCTGCTG,4.12
17,CCGATTAACATCAAAGGGAATTCTGATGTTAATCGGGTCTTGATTCGCTTGACGCTGCTG,7.1
18,CCGATTAACATCACATACCCCCCTGATGTTAATCGGGTCTTGATTCGCTTGACGCTGCTG,3.25
19,CCGATTAACATCACTCTTTCCCCTGATGTTAATCGGGTCTTGATTCGCTTGACGCTGCTG,5.44
